Screens as filed in PubChem BioAssay.
Shown are actives, neighbours in structure and some others; about 1.1% of the full set was active somewhere.
SARS 3CLpro inh = SARS-CoV 3CLpro protease inhibitors, primary screen, biochemical, quenched FRET; recombinant SARS-CoV 3CLpro, quenched FRET peptide cleavage; inhibition, % at 6 µM; actives 0.14% (n = 290,000); AID 1706, 2009; in the data active means inhibition above about 12%
BJeLR lethal = MLPCN primary cell-based screen for lethality selective to Ras in HRASV12 cells. AID 1554, 2009. actives 0.17% (n = 300,000). inhibition, % (test concentration not listed). BJeLR (HRASV12) viability, CellTiter-Glo ATP luminescence, 48 h; in the data active means inhibition above about 50%
MazF activator = activators of E. coli MazEF toxin-antitoxin RNase, primary screen, biochemical, fluorescence, uHTS | Endoribonuclease toxin MazF (Escherichia coli (strain K12)), P0AE70 | FAM/BHQ RNA-DNA oligo cleavage fluorescence, 5 h | activation, % at 20 µM | actives 0.32% (n = 350,000) | AID 504720, 2011; in the data active means activation above about 50%
Target sequence (P0AE70 whole entry, looked up): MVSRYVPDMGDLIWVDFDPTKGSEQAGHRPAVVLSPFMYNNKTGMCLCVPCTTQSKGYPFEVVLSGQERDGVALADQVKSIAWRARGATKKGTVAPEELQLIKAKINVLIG
BioA inh = M. tuberculosis BioA enzyme inhibitors, primary screen, biochemical, plate reader, single point, HTS. AID 602481, 2012. inhibition, % at 9.99 µM. actives 0.096% (n = 360,000). purified M. tuberculosis BioA enzyme. 7,8-diaminopelargonic acid synthase BioA (Mycobacterium tuberculosis); in the data active means inhibition above about 40%
PfHsp40 yeast = rescue of yeast from PfHsp40 toxicity, primary screen, S. cerevisiae, ATP luminescence; AID 504582, 2011; growth rescue, % at 12.5 µM; S. cerevisiae expressing PfHsp40, growth rescue; actives 0.68% (n = 340,000); in the data active means growth rescue above about 28%, passing the limit was not always enough;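 further: yeast W303a lacking pdr1 and pdr3 grown in galactose medium; growth measured after three days at 30 °C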
Yp Topo-I inh = Yersinia pestis topoisomerase I inhibitors, primary screen, biochemical, cleavage product accumulation, plate reader, single point; AID 504884, 2011; DNA topoisomerase I (Yersinia pestis CO92); Y. pestis Topo-I cleavage product accumulation; activity, % at 10 µM; actives 0.064% (n = 360,000); in the data active means activity above about 50%, passing the limit was not always enough
Large screens that a line does not name were inactive.

CCCc1[nH]nc2c1C(c1ccc(O)c(OC)c1)C(C#N)=C(N)O2 (stereo not drawn)	MazF activator 53 (no result: BioA inh)
CCSc1nnc(N2C(=O)C(O)=C(C(=O)c3ccco3)C2c2cccc(OC)c2)s1 (stereo not drawn)	MazF activator 65
COc1ccc(OCc2cc(C(=O)NCCCc3ccccc3)no2)c(Cl)c1	none
O=c1oc2ccccc2cc1-c1csc(Cc2nc(-c3ccc(Cl)cc3)cs2)n1	none
CCC(=O)N(C)C[C@H]1Oc2cc(C#CC3(O)CCCC3)ccc2S(=O)(=O)N([C@@H](C)CO)C[C@H]1C	none (no result: SARS 3CLpro inh, BJeLR lethal, MazF activator, PfHsp40 yeast, Yp Topo-I inh)
O=C(O)c1cccc(NN=C2c3ccccc3-c3ccccc32)c1	PfHsp40 yeast 269 (no result: BioA inh)
O=C(C[C@@H]1CC[C@@H]2[C@H](COC[C@@H](O)CN2C(=O)c2ccc3c(c2)OCO3)O1)NCCN1CCCCC1	none (no result: SARS 3CLpro inh, BJeLR lethal, MazF activator, PfHsp40 yeast, Yp Topo-I inh)
COc1ccc(S(=O)(=O)N(C)C[C@H]2Oc3ccc(NC(=O)C4CC4)cc3CC(=O)N([C@@H](C)CO)C[C@H]2C)cc1	none (no result: SARS 3CLpro inh, BJeLR lethal, MazF activator, PfHsp40 yeast, Yp Topo-I inh)
COc1ccc(/C=C2\SC(c3ccc(C)cc3)=NC2=O)cc1OC	MazF activator active
CN(CCCC1CCCC1)C(=O)c1cc(COc2ccc(F)c(F)c2)on1	PfHsp40 yeast 44.3
O=C(CN1C(=O)S/C(=C\c2cccs2)C1=O)Nc1ccc(C(=O)O)c(O)c1	SARS 3CLpro inh 13.5
COc1ccc(-n2c(O)c(/C=C3\C=Nc4ccccc43)c(=O)[nH]c2=O)cc1	MazF activator 304
Cc1cc2c(cc1C)CSC(c1ccc3ccccc3c1O)SC2	none (no result: BioA inh)
O=C(Nc1ccc(NC(=O)c2ccc(Cl)cc2Cl)cc1)c1ccc2c(c1)OCO2	none
CCc1nn(C(C)C(=O)N2CCN(c3ccc(OC)cc3)CC2)c(=O)c2cc3occc3n12 (stereo not drawn)	PfHsp40 yeast 112
C[C@@H]1CN([C@H](C)CO)C(=O)c2cc(C#Cc3ccccc3)cnc2O[C@H]1CN(C)C(=O)CCN1CCCCC1	none (no result: SARS 3CLpro inh, BJeLR lethal, MazF activator, PfHsp40 yeast, Yp Topo-I inh)
Cc1c(Cc2c(Cl)cccc2Cl)c(=O)ccn1C(C)c1ccccc1 (stereo not drawn)	PfHsp40 yeast 52.0 (no result: BJeLR lethal)
O=c1[nH]c(=O)n(-c2ccc(F)cc2)c(O)c1/C=C1\C=Nc2ccccc21	none
CN(CCCC1CCCC1)C(=O)c1cc(COc2c(F)cccc2F)on1	none
O=C(O)c1cccc2c1-c1ccccc1/C2=N\Nc1ccccc1	none (no result: PfHsp40 yeast)
Cc1ccc(-c2nc3sc(C#N)c(N)n3c(=O)c2C#N)cc1	MazF activator 733.2
COc1ccc(S(=O)(=O)Nc2ccc3c(c2)C(=O)N([C@H](C)CO)C[C@H](C)[C@@H](CN(C)S(=O)(=O)c2cccs2)O3)cc1	MazF activator 54 (no result: SARS 3CLpro inh, BJeLR lethal)
CN1CCc2c(sc3c2C(=O)NC(c2ccccc2)N3)C1 (stereo not drawn)	none
CC(=O)N(C)C[C@@H]1Oc2ncc(-c3cccc(C#N)c3)cc2C(=O)N([C@@H](C)CO)C[C@@H]1C	none (no result: SARS 3CLpro inh, BJeLR lethal, MazF activator, PfHsp40 yeast, Yp Topo-I inh)
c1ccc(-c2nnc(-c3ccccn3)nc2NC2CCCCC2)cc1	BJeLR lethal 66, PfHsp40 yeast 46
COC(=O)c1nn(-c2ccc(OC)cc2)c(=O)cc1O	none
Fc1cccc2sc(Nc3nnc(-c4ccco4)o3)nc12	PfHsp40 yeast 74
COc1cccc2c1C(=O)c1c(O)c3c(c(O)c1C2=O)C[C@@](O)(C(=O)CO)C[C@@H]3OC1CC(N)C(O)C(C)O1 (stereo partly drawn)	none (no result: SARS 3CLpro inh, BJeLR lethal, BioA inh)
COc1ccc(S(=O)(=O)N(C)C[C@H]2Oc3ccc(NS(=O)(=O)c4cn(C)cn4)cc3CC(=O)N([C@H](C)CO)C[C@@H]2C)cc1	none (no result: SARS 3CLpro inh, BJeLR lethal, MazF activator, PfHsp40 yeast, Yp Topo-I inh)
CN(C)CC(=O)Nc1ccc2c(c1)[C@H]1C[C@@H](CC(=O)NCc3ccccc3F)O[C@@H](CO)[C@H]1O2	none (no result: SARS 3CLpro inh, BJeLR lethal, MazF activator, PfHsp40 yeast, Yp Topo-I inh)
